Potency and affinity values are given separately.

This assay relates to Candida albicans. As to conditions: 32 ug/mL.
For `N=C(Nc1ccccc1Cl)c1cscn1`, the Inhibition came out at 2.14%.
Take `Clc1cccc2c1nc(-c1cscn1)n2Cc1ccccc1`: the Inhibition was determined as 5.46%.
For `Clc1ccc2c(c1)nc(-c1cscn1)n2Cc1ccccc1`, the Inhibition was 1.89%.
As to `Fc1cc(Cn2c(-c3cscn3)nc3c(Cl)cccc32)cc(C(F)(F)F)c1`, the Inhibition turned out to be 3.24%.
In the case of `N#Cc1ccccc1-c1ccc(Cn2c(-c3cscn3)nc3cc(Cl)ccc32)cc1`, the Inhibition was -1.51%.
Turning to `Clc1cccc2[nH]c(-c3cscn3)nc12`, the Inhibition is 15%.
Take `CCc1ccc(Nc2nc(N)c(-c3nc4ccccc4c(=O)n3-c3ccc(Cl)cc3)s2)cc1`: the Inhibition is 0.52%.
Consider `Clc1ccc2nc(-c3cscn3)n(Cc3ccccc3)c2c1`, for which the Inhibition was determined as 0.38%.
For the compound `N#Cc1ccccc1-c1ccc(Cn2c(-c3cscn3)nc3ccccc32)cc1`, the Inhibition amounted to 1.96%.
As to `Nc1nc(Nc2ccc(Cl)cc2)sc1-c1nc2ccccc2c(=O)n1-c1ccccc1`, the Inhibition is 3.78%.
`N=C(Nc1ccccc1)c1cscn1`: the Inhibition amounted to 6.13%.
Turning to `Cn1c(-c2cscn2)nc2c(Cl)cccc21`, the Inhibition turned out to be 4.84%.
For `N#Cc1ccccc1-c1ccc(Cn2c(-c3cscn3)nc3ccc(Cl)cc32)cc1`, the Inhibition stood at 1.5%.
For `CC(C)c1ccc(Cn2c(-c3cscn3)nc3c(Cl)cccc32)cc1`, the Inhibition came to 2.25%.
In the case of `Cn1c(-c2cscn2)nc2cc(Cl)ccc21`, the Inhibition is 0.35%.
On to `N#Cc1ccc(Cn2c(-c3cscn3)nc3c(Cl)cccc32)cc1`, for which the Inhibition is 4.47%.
`O=[N+]([O-])c1ccc(Cn2c(-c3cscn3)nc3ccccc32)cc1`: the Inhibition came out at 3.4%.
The result for `CCc1ccc(Nc2nc(N)c(-c3nc4ccccc4c(=O)n3-c3ccc(CC)cc3)s2)cc1` reads 3.1%.
Consider `CCc1ccc(Nc2nc(N)c(-c3nc4ccccc4c(=O)n3-c3ccccc3)s2)cc1`, for which the Inhibition stood at 6%.

For the origin of these results see ChEMBL document CHEMBL4513154, “CO-ADD screening of Jain University (India) compounds”.
